According to PubChem BioAssay (NCI):
Where “and” joins values, the source holds several entries; their conditions need not be identical. Equal entries are not always repeated. Compounds without any hit were thinned out: in the full panel of roughly 83,000, 20% have a hit.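 Values shown are percent growth following 48 h exposure of cells in 96-well plates to a single concentration of compound; below 10 was considered active.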 Calls of active or inactive are those of the source.

What follows are molecules tested on MDA-MB-468 breast (assay: NCI-60 one-dose screen, 48 h (100 = growth as untreated, 0 = no growth, -100 = all killed)). Conditions: 10 µM unless noted.

SMILES	growth
COc1ccc2c(c1)c(-c1nc(-c3cn(C)c4ncccc34)cs1)cn2CCCCN1CCOCC1	35% (inactive)
CC(Oc1ccc(-c2ccccc2)cc1)C(=O)O (centres undefined)	94.4% (inactive)
O=C(c1ccccc1O)c1[nH]c(Cl)c(Cl)c1-n1c(C(=O)c2ccccc2O)cc(Cl)c1Cl	-13.8% (active)
C=C1[C@@H](C)C2[C@H](Cc3ccccc3)NC(=O)[C@]23[C@H](OC(C)=O)/C=C/[C@@](C)(O)C(=O)[C@@H](C)C/C=C/[C@H]3[C@@H]1O (some centres undefined)	45.2% (inactive)
CC12CC[C@H](O)C=C1/C(=N/O)CC1C2CCC2(C)C1CC[C@@H]2O (some centres undefined)	100% (inactive)
NC(=O)SCC(=O)Nc1ccc([As](=O)(O)O)cc1	87.2% (inactive)
CC/C(=C/c1ccc(OC)cc1)[N+](=O)[O-]	-56.6% (active)
C[C@]12CC[C@H]3[C@@H](C[C@@H]4SC(Nc5ccccc5)=N[C@@]45C/C(=N/O)CC[C@]35C)[C@@H]1CCC2=O	59.9% (inactive)
CC1=C(O)[C@@](C)(CCCCC[C@H](C)CCCCc2ccc(O)cc2)OOC1=O	113% (inactive)
C/C=C/CC(C)C(O)[C@H](NC(=O)[C@@H]1CCCN1C(=O)C(C)(C)NC(=O)CCCCCCC)C(=O)N[C@@](C)(CC)C(=O)N[C@@H](CCC(N)=O)C(=O)N[C@H](CCC(N)=O)C(=O)NC(C)(C)C(=O)NC(C)(C)C(=O)N[C@@H](CCC(N)=O)C(=O)N[C@H](CC(C)C)C(=O)N[C@H](CO)CC(C)C (some centres undefined)	106% (inactive) and -55.5% (active)
O=c1cc[nH]c(=O)o1	105% (inactive)
N/C(=N\N=C\c1ccc(-c2ccccc2)cc1)N[N+](=O)[O-]	20% (inactive)
CC(CC(C#N)(c1ccccc1)c1ccccc1)N1CCOCC1 (centres undefined)	107% (inactive)
CC1(CF)NC(=O)NC1=O (centres undefined)	113% (inactive)
Clc1cccc(N2COOC3(OOC2)C2CC4CC(C2)CC3C4)c1	77.7% (inactive)
Nc1c(F)cc(-c2nc3cc(F)ccc3[se]2)cc1F	-39.8% (active)
O=C(Nc1ccc(O)cc1)C(Cl)(Cl)Cl	95.2% (inactive)

SMILES	growth
O=[N+]([O-])c1ccc(N(CCO)CCO)c2c1no[n+]2[O-]	2.96% (active)
CC1=C[C@H]2O[C@@H]3C[C@H]4OC(=O)/C=C\C=C\[C@H]([C@@H](C)O)OCC/C(C)=C/C(=O)OC[C@@]2(CC1)[C@]4(C)[C@]31CO1	-63.8% (active)
CC(C)CCC1(CCCl)C(=O)NC(=O)NC1=O	90.1% (inactive)
C[C@]12CCc3sc(Nc4ccc(O)cc4)nc3C1=CC[C@@H]1[C@@H]2CC[C@]2(C)C(=O)CC[C@@H]12	-36.9% (active)
CCCCCCCCCCCCCCCCCC1OC[C@@H](COC(=O)O[C@@H](C(=O)O[C@H]2C[C@@]3(O)[C@@H](OC(=O)c4ccccc4)[C@@H]4[C@]5(OC(C)=O)CO[C@@H]5C[C@H](O)[C@@]4(C)C(=O)[C@H](OC(C)=O)C(=C2C)C3(C)C)[C@@H](NC(=O)c2ccccc2)c2ccccc2)O1 (some centres undefined)	21% (inactive)
CCN(CC)CCOC(=O)C(OC(C)C)(c1ccccc1)c1ccccc1	95.1% (inactive)
COc1cc(/C=C\c2cc(OC)c(OC)c(OC)c2)cc(NS(=O)(=O)c2cccc(Cl)c2)c1OC	47% (inactive)
CN[C@]1(c2ccccc2Cl)CCCC[C@H]1NCCCN1CCN(C)CC1	85.2% (inactive)
CC(=O)O[C@H]1CC[C@H]2[C@@H]3CC[C@H]4CC=C(C)C[C@]4(C)[C@H]3CC[C@]12C	105% (inactive)
OCCCCCNC1CCCCC1	97.6% (inactive)
C=C1C(=O)O[C@H]2[C@H]1CC/C(COC(=O)C(=O)c1cn(Cc3ccccc3)c3ccccc13)=C\CC[C@@]1(C)O[C@@H]21	-60.5% (active)
COC(=O)N[C@H]1CCc2c(Br)c(OC)c(OC)c(OC)c2-c2ccc(SC)c(=O)cc21	-23.7% (active)
O=[N+]([O-])/C=C\c1ccc2c(c1)OCO2	82% (inactive)
N#Cc1ncc(/N=C/c2ccc(N(CCCl)CCCl)cc2)s1	-2.43% (active)
O=C1CN2CCC1CC2	104% (inactive)
C[C@]12CCc3sc(Nc4ccc(F)cc4F)nc3C1=CC[C@@H]1[C@@H]2CC[C@]2(C)C(=O)CC[C@@H]12	23.3% (inactive)
Cc1sc2c(c1C)C(c1ccc(Cl)cc1)=N[C@@H](CC(=O)OC(C)(C)C)c1nnc(C)n1-2	-10.8% (active)
